Shown is part of a subset that was picked to be rich in hits.
GIRK2 activator = Activates human GIRK2-containing potassium channels. activation (% efficacy), % for hits at 37.5 µM. HEK293 GIRK2/NPY4 cells, thallium flux fluorescence. P48051. 34,000 tested, under 10 active;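 active = primary screen hit, no activity in plain HEK293 cells, and in GIRK2-only cells above 5% efficacy rising with concentration; inactive = the rest, including fluorescent compounds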;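 note: efficacy is normalized control-subtracted fluorescence 15 s after thallium addition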
GluA2 TARP mod = modulators of AMPA receptor GluA2-stargazin complexes. HEK293 GluA2+stargazin, membrane potential dye (FDSS), glutamate EC50; hits were called plate by plate, in both directions. O88602+P19491. 40,000 tested, 3.5% active. calls only at 30 µM;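 active = any of four per-well response measures lying three or more SD from its plate-wide compound average, in either direction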
Target sequence (O88602 whole entry, looked up): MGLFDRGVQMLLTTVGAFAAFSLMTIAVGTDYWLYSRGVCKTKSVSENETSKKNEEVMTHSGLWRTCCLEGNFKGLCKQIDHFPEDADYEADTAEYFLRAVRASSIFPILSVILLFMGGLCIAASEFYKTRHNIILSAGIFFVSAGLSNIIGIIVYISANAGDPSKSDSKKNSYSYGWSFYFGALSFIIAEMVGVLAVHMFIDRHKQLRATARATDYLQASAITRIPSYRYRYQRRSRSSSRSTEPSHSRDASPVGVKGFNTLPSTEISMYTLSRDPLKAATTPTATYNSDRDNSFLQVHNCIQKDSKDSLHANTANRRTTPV
Target sequence (P19491 whole entry, looked up): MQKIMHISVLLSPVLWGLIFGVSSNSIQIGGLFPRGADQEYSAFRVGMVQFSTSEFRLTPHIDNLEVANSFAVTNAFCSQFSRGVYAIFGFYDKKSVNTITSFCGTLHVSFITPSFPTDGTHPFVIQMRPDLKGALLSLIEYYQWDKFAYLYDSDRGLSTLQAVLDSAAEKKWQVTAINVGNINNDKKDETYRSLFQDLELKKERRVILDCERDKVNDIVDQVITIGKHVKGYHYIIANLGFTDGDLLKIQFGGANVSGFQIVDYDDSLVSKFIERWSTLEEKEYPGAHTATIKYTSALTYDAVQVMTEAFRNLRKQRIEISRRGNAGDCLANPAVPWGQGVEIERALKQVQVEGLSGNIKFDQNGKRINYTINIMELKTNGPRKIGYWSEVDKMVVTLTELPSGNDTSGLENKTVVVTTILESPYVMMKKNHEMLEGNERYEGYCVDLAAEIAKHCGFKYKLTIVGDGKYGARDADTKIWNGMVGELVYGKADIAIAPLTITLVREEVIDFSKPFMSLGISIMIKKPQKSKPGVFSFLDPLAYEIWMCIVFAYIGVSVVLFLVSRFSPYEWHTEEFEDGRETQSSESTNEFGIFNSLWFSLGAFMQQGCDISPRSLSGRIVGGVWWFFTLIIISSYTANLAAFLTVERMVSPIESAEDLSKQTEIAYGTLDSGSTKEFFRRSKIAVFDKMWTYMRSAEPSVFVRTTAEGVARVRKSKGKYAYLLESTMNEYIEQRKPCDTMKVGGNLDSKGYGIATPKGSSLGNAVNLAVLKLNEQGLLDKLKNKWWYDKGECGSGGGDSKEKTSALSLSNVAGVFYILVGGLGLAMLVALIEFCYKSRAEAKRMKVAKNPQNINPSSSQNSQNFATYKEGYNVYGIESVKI
The depositor's hits bear a star; i = inactive; x = no result given; + = active, no number; [ ] = another dose, or the depositor's remark.

SMILES	GIRK2 activator	GluA2 TARP mod
COc1cccc(-c2c(Nc3ccccc3C)oc3c2c(=O)n(C)c(=O)n3C)c1	i	i
COc1cccc(-n2nnc3c(N4CCN(C(=O)CSCc5ccccc5)CC4)ncnc32)c1	x	i
CCCCSc1ccnc2c1c(=O)n(C)c(=O)n2C	x	+
COc1ccc(Cl)cc1NC(=O)Nc1ccc(CN2CCN(C)CC2)cc1	14.0%*[75 µM]	i
COc1cccc(CNC(=O)C(=O)NCc2cccs2)c1	i	i
COc1ccc(-c2ccc(=O)n(Cc3cc(C)ccc3C)n2)cc1	i	+
COc1ccccc1OCC(O)CN1C(C)(C)CC(O)CC1(C)C (configuration not stated)	i	i
CC(C)CS(=O)(=O)NCC1(c2cccs2)CCOCC1	i	i
O=C1CSC(=O)N1CCNc1ccccc1	i	i
COc1ccccc1OCC(=O)NCCCN1CCOC(c2ccccc2)C1 (configuration not stated)	i	i
O=C(Nc1ccc(N2CCCS2(=O)=O)cc1)Nc1cccc(Cl)c1	i	+
Cc1cc(C)c(C)c(OCC(O)CN2C(C)(C)CC(O)CC2(C)C)c1 (configuration not stated)	i	+
Cc1cc(C)c(S(=O)(=O)n2nc(C)c(C)c2C)c(C)c1	x	+
Cc1noc(C)c1CC(=O)Nc1nn(C)c2c1C(C)CC(=O)N2 (configuration not stated)	i	i
COc1ccc(Cl)cc1NC(=O)Nc1cc(N2CCCS2(=O)=O)ccc1OC	i	+
Cc1nccn1CC1CCN(S(=O)(=O)c2cccs2)CC1	i	i
CCOc1ccc(OCC)c(S(=O)(=O)NCCn2nc(-c3ccc(OC)cc3)ccc2=O)c1	x	+
Cc1cc(C)n(-c2cc(N3CCCC(C(=O)NCc4ccco4)C3)ncn2)n1 (configuration not stated)	i	+
CCc1cc(CC)n(-c2nc3c(c(=O)n(CC(=O)C(C)(C)C)c(=O)n3C)n2C(C)C)n1	x	i
Cc1cc(NC(=O)c2ccc(S(=O)(=O)N(C)Cc3ccccc3)cc2)on1	i	x
C=CCSc1nnc(-c2ccccc2NC(=O)c2cccc(S(=O)(=O)N3CCCC3)c2)o1	i	i
Cc1cc(C)c(C)c(OCC(O)CN2CC(C)CC(C)C2)c1 (configuration not stated)	i	+
CC(=O)Nc1ccc(S(=O)(=O)n2nc(C)c(C)c2C)cc1	x	+
CCS(=O)(=O)NCC1(c2cccs2)CCOCC1	i	+
O=S(=O)(c1cc(F)ccc1F)N1CCC(Cn2ccnc2-c2ccccc2)CC1	i	+
SMILES	GIRK2 activator	GluA2 TARP mod
COc1ccc(NC(=O)Cn2cc(OC)c(=O)cc2CSc2ccc(Cl)cc2)cc1	i	i
COc1ccccc1-c1c(C)nn2c(N3CCN(Cc4ccccc4)CC3)cc(C)nc12	i	i
Cc1nc2sccn2c(=O)c1NC(=O)Nc1ccc(F)c(Cl)c1	i	i
Cc1ccc(Nc2cc(N3CCN(C(=O)c4ncccn4)CC3)nc(C)n2)cc1	i	+
Cc1nc2c(-c3ccccc3)cnn2c(N2CCN(CC#N)CC2)c1C	i	i
O=C(Nc1ccc(F)c(Cl)c1)c1cc(C2CC2)n(C2CCS(=O)(=O)C2)n1 (configuration not stated)	i	+
CC(=O)Nc1ccc(S(=O)(=O)N2CCN(c3c(C)cccc3C)CC2)cc1	x	i
CCC(=O)NCCOc1ccc(-c2cccs2)nn1	i	i
O=C(NCc1cccs1)NCC1CCN(S(=O)(=O)C2CC2)CC1	i	i
COc1ccccc1OCC(O)CN1CC(C)CC(C)C1 (configuration not stated)	i	i
Cc1ccc(C)c(Cn2nc(-c3ccc(Cl)cc3)ccc2=O)c1	i	i
COc1ccc(-c2c(C)nn3c(N4CCN(Cc5ccccc5)CC4)cc(C)nc23)cc1OC	i	+
CC(C)(CO)NC(=O)Cc1ccc(NC(=O)NCc2ccc(F)cc2)cc1	i	x
CCn1c(=O)c2c(nc3n(-c4cccc(OC)c4)c(C)cn23)n(C)c1=O	x	i
Cc1ccc(Nc2cc(C)nc(N3CCN(C(=O)c4ccc5c(c4)OCO5)CC3)n2)cc1	x	i
Cn1nc(-c2ccc(NC(=O)c3ccc4ccccc4c3)cc2)ccc1=O	i	i
Cc1ccc([N+](=O)[O-])cc1NC(=O)C(=O)NCC(C)O (configuration not stated)	x	i
CCOc1ccc(S(=O)(=O)NCCn2nc(-c3ccc(OC)cc3)ccc2=O)c(OCC)c1	x	i
O=C(Cn1cnc(-c2cccs2)cc1=O)NCCOc1ccc(-c2ccco2)nn1	i	+
O=C(c1ccccc1Cl)N1CCC2(CC1)NC(=O)N(Cc1ccc(Cl)cc1)C2=O	i	i
CCN(CC)CCNC(=O)c1ccc(Br)cc1	i	i
COc1cccc(NC(=O)Nc2ccc(N3CCCS3(=O)=O)cc2)c1	i	i
Cc1ccc(-c2csc(NC(=O)c3ccnn3C)n2)cc1C	i	x
O=C(O)c1ccc(-c2ccc(/C=c3\sc4ncnn4c3=O)o2)cc1	i	i
Cc1cc(C)n(-c2cc(N3CCCC(C(=O)NCc4ccc5c(c4)OCO5)C3)ncn2)n1 (configuration not stated)	i	i
SMILES	GIRK2 activator	GluA2 TARP mod
COc1cn(CC(=O)N2CCc3ccccc32)c(CSc2ccccc2)cc1=O	i	i
COc1cn(CC(=O)Nc2ccc(C)cc2)c(CSc2nc(C)cs2)cc1=O	i	+
COc1ccc(-c2ccc(=O)n(CCNS(=O)(=O)c3ccc(OC)cc3OC)n2)cc1	x	i
CCn1c(=O)c(C(=O)Nc2ccccc2F)cc2cccnc21	i	i
CCOc1ccc(NC(=O)Cn2cc(OC)c(=O)cc2CSc2nc(C)cs2)cc1	i	i
COc1ccc(NC(=O)Cn2cc(OC)c(=O)cc2CSc2nnnn2C)cc1OC	i	+
COc1ccc(-c2nnc(NC(=O)Cc3ccc(S(C)(=O)=O)cc3)o2)cc1OC	x	i
CC1CCN(C(=O)CSc2ccnc3c2c(=O)n(C)c(=O)n3C)CC1	x	i
COCCN1COc2ccc3cc(-c4ccc(OC)cc4OC)c(=O)oc3c2C1	i	i
Cc1noc(C)c1S(=O)(=O)Nc1cc(-c2ccco2)nn1C1CCS(=O)(=O)C1 (configuration not stated)	i	i
COc1cc(NC(=O)Nc2ccc(CN3CCN(C)CC3)cc2)cc(OC)c1OC	i	i
COc1cn(CC(=O)Nc2ccc(C(N)=O)cc2)c(CSc2nnnn2C)cc1=O	i	i
Cc1nn(C2CCS(=O)(=O)C2)c(C)c1CC(=O)Nc1ccc(F)c(Cl)c1 (configuration not stated)	i	i
Cc1cc(C)c(S(=O)(=O)N2CCN(S(=O)(=O)N3CCCC3)CC2)c(C)c1	i	i
Cn1c(=O)c2c(SCC(=O)N3CCOCC3)ccnc2n(C)c1=O	x	+
O=C(Nc1nc(CC(=O)N2CCc3ccccc3C2)cs1)c1ccc(=O)[nH]c1	i	i
C#CCSc1ccnc2c1c(=O)n(C)c(=O)n2C	x	i
COc1ccc(N2CCCS2(=O)=O)cc1NC(=O)Nc1ccc(Cl)c(Cl)c1	i	i
COc1ccc(-c2ccc(=O)n(CCNS(=O)(=O)c3cc(C)c(C)cc3C)n2)cc1	x	+

Assay outcomes as filed in PubChem BioAssay.
